Each compound was assayed on E18 rat cortical neuron-glia co-culture (assay: myelination (MBP fiber length per Olig2+ nucleus), % of 1 µM DAPT response (DMSO = 0) (% of DAPT); higher = more myelination, active = 50 or more). Conditions: 1 µM; treatment time: 8 days (DIV5-DIV13).
Summary of the method: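 Primary E18 rat cortical co-cultures (papain-dissociated, 20,000 cells/well on poly-d-lysine/laminin 96-well plates) received library compounds at 1 or 5 µM in myelination medium from DIV5 to DIV13. Cells were fixed in 4 % paraformaldehyde and immunostained for MBP and Olig2 with DAPI, and four 10X fields per well in duplicate wells were analysed. Myelination was continuous straight MBP fiber length per Olig2+ nucleus, normalised to 0.1 % DMSO (0) and a 1 µM positive control (100).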

SMILES | myelination
C[C@]12CC[C@H](O)CC1=CC[C@@H]1[C@@H]2CC[C@@]2(C)[C@H]1CC[C@]2(C)O [Methandriol] | -15.9 (inactive)
CNC1CC(c2ccc(Cl)c(Cl)c2)c2ccccc21 (stereo unspecified) [Indatraline] | -58 (inactive)
C[C@]12C/C(=C/O)C(=O)C[C@@H]1CC[C@@H]1[C@@H]2CC[C@@]2(C)[C@H]1CC[C@]2(C)O [Oxymetholone] | -11.9 (inactive)
COc1ccc2[nH]cc(CCN)c2c1 [5-Methoxytryptamine] | -6.66 (inactive)
CC(C)N(CCC(C(N)=O)(c1ccccc1)c1ccccn1)C(C)C (stereo unspecified) [Disopyramide] | -13.9 (inactive)
CN1C(=O)CN=C(c2ccccc2)c2cc([N+](=O)[O-])ccc21 [Nimetazepam] | -11 (inactive)
CCOC(=O)C1(c2ccccc2)CCN(CCC(C#N)(c2ccccc2)c2ccccc2)CC1 [Diphenoxylate] | -12.3 (inactive)
O=c1c2ccccc2[se]n1-c1ccccc1 [Ebselen] | 8.33 (inactive)
c1cncc([C@@H]2CCCN2)c1 [Nornicotine] | -20.2 (inactive)
CCCC(C)(COC(N)=O)COC(=O)NC(C)C (stereo unspecified) [Carisoprodol] | -13 (inactive)
Oc1ccc2c3c1O[C@H]1[C@@H](O)CC[C@@]4(O)[C@@H](C2)N(CC2CCC2)CC[C@]314 [Nalbufina] | -19 (inactive)
C[C@]12Cc3c[nH]nc3C[C@@H]1CC[C@@H]1[C@@H]2CC[C@@]2(C)[C@H]1CC[C@]2(C)O [Stanozolol] | -13.6 (inactive)
NCCc1ccccn1 [2-(2-aminoethyl)pyridine] | -7.37 (inactive)
Oc1cc(Cl)ccc1Oc1ccc(Cl)cc1Cl [Triclosan] | 26.5 (inactive)
O=C1CN=C(c2ccccc2)c2cc([N+](=O)[O-])ccc2N1 [Nitrazepam] | -6.44 (inactive)
COC(=O)N1CCN(C(=O)Cc2ccc(Cl)c(Cl)c2)C(CN2CCCC2)C1 (stereo unspecified) | -13 (inactive)
CCOC(=O)c1cncn1[C@H](C)c1ccccc1 [Etomidate] | -14.6 (inactive)
C[C@]12CCC(=O)C=C1CC[C@@H]1[C@@H]2CC[C@@]2(C)[C@H]1CC[C@]2(C)O [Methyltestosterone] | -24.8 (inactive)
CN1CC[C@]23c4c5ccc(O)c4O[C@H]2c2[nH]c4ccccc4c2C[C@@]3(O)[C@H]1C5 [Oxymorphindole] | 97
CN(C)C(=O)Oc1ccc[n+](C)c1 [Pyridostigmine Bromide] | -14.3 (inactive)
NC1=NC(=O)C(c2ccccc2)O1 (stereo unspecified) [Pemoline] | -21.3 (inactive)
CCC(COC(=O)c1cc(OC)c(OC)c(OC)c1)(c1ccccc1)N(C)C (stereo unspecified) [Trimebutine] | -54.2 (inactive)
COc1cc([C@@H]2c3cc4c(cc3[C@H](O)[C@H]3COC(=O)[C@H]23)OCO4)cc(OC)c1OC [Podophyllotoxin] | -13.9 (inactive)
CN1CC[C@]23CCCC[C@H]2[C@H]1Cc1ccc(O)cc13 [Levorphanol] | -27.6 (inactive)
CN1CC[C@]2(c3cccc(O)c3)Cc3nc4ccccc4cc3C[C@H]2C1 | -18.1 (inactive)
N=C(NCc1ccc(Cl)cc1)SCCCc1c[nH]cn1 [Clobenpropit] | -13 (inactive)
CN1C(=O)CN=C(c2ccccc2)c2cc(Cl)ccc21 [Diazepam] | -8.32 (inactive)
C[C@H]1CCC[C@H](O)CCCCCc2cc(O)cc(O)c2C(=O)O1 [Zeranol] | -13.7 (inactive)

Same assay, conditions: 5 µM; treatment time: 8 days (DIV5-DIV13)

SMILES | myelination
C[C@]12CC[C@H](O)CC1=CC[C@@H]1[C@@H]2CC[C@@]2(C)[C@H]1CC[C@]2(C)O [Methandriol] | -4.34 (inactive)
C[C@]12C/C(=C/O)C(=O)C[C@@H]1CC[C@@H]1[C@@H]2CC[C@@]2(C)[C@H]1CC[C@]2(C)O [Oxymetholone] | -8.04 (inactive)
COc1ccc2[nH]cc(CCN)c2c1 [5-Methoxytryptamine] | -8.85 (inactive)
CC(C)N(CCC(C(N)=O)(c1ccccc1)c1ccccn1)C(C)C (stereo unspecified) [Disopyramide] | -13.6 (inactive)
CN1C(=O)CN=C(c2ccccc2)c2cc([N+](=O)[O-])ccc21 [Nimetazepam] | -8.49 (inactive)
CCOC(=O)C1(c2ccccc2)CCN(CCC(C#N)(c2ccccc2)c2ccccc2)CC1 [Diphenoxylate] | 11.5 (inactive)
c1cncc([C@@H]2CCCN2)c1 [Nornicotine] | -19 (inactive)
CCCC(C)(COC(N)=O)COC(=O)NC(C)C (stereo unspecified) [Carisoprodol] | -11.9 (inactive)
Oc1ccc2c3c1O[C@H]1[C@@H](O)CC[C@@]4(O)[C@@H](C2)N(CC2CCC2)CC[C@]314 [Nalbufina] | -7.9 (inactive)
NCCc1ccccn1 [2-(2-aminoethyl)pyridine] | -9.08 (inactive)
O=C1CN=C(c2ccccc2)c2cc([N+](=O)[O-])ccc2N1 [Nitrazepam] | 0.525 (inactive)
COC(=O)N1CCN(C(=O)Cc2ccc(Cl)c(Cl)c2)C(CN2CCCC2)C1 (stereo unspecified) | -22.4 (inactive)
CCOC(=O)c1cncn1[C@H](C)c1ccccc1 [Etomidate] | 6.64 (inactive)
C[C@]12CCC(=O)C=C1CC[C@@H]1[C@@H]2CC[C@@]2(C)[C@H]1CC[C@]2(C)O [Methyltestosterone] | -17.2 (inactive)
CN(C)C(=O)Oc1ccc[n+](C)c1 [Pyridostigmine Bromide] | -8.88 (inactive)
NC1=NC(=O)C(c2ccccc2)O1 (stereo unspecified) [Pemoline] | -11.3 (inactive)
CCC(COC(=O)c1cc(OC)c(OC)c(OC)c1)(c1ccccc1)N(C)C (stereo unspecified) [Trimebutine] | -64 (inactive)
COc1cc([C@@H]2c3cc4c(cc3[C@H](O)[C@H]3COC(=O)[C@H]23)OCO4)cc(OC)c1OC [Podophyllotoxin] | -15.8 (inactive)
CN1CC[C@]23CCCC[C@H]2[C@H]1Cc1ccc(O)cc13 [Levorphanol] | -51.1 (inactive)
CN1CC[C@]2(c3cccc(O)c3)Cc3nc4ccccc4cc3C[C@H]2C1 | 2.91 (inactive)
N=C(NCc1ccc(Cl)cc1)SCCCc1c[nH]cn1 [Clobenpropit] | 3.66 (inactive)
CN1C(=O)CN=C(c2ccccc2)c2cc(Cl)ccc21 [Diazepam] | -9.05 (inactive)
C[C@H]1CCC[C@H](O)CCCCCc2cc(O)cc(O)c2C(=O)O1 [Zeranol] | -5.48 (inactive)
